Rows were chosen to be rich in hits. Some 0.45% of all compounds tested hit in one or more screens of this group.
EPAC2 ag – agonists of human EPAC2 (RAPGEF4); Q8WZA2; EPAC2 activation, biochemical qHTS; response scale: 100% = 6.5 mM cAMP response; Potency, µM (titrated, usually from 154 µM), without a hit: at the top dose activation, hits mostly activators; actives 0.079% (n = 360,000); AID 720711; also: nearly all actives have a fitted effect of over 50% in size
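Readout is BODIPY fluorescence (480 nm excitation, 540 nm emission), which falls as labeled GDP is exchanged off Rap1B. EPAC2 at 100 nM acted on 250 nM RAP1B-BODIPY-GDP with 50 uM GDP present.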
EPAC1 antag – EPAC1 (human) antagonism; EPAC1 GEF assay, Rap1b-BODIPY-GDP exchange fluorescence; Potency, µM (series often up to 115 µM), without a hit: top-dose activity change, negative = inhibition, hits mostly inhibitors; actives 0.14% (n = 360,000);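 also: plate controls were vehicle for no effect and positive control for full effect; nearly all actives have a fitted effect of over 50% in size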
USP2a block – inhibitors of human ubiquitin-specific protease USP2a; actives 0.01% (n = 330,000); USP2 core, Ub-CHOP2 coupled fluorogenic reporter, 485/531; Potency, µM (doses to about 38.3 µM), for the others: top-dose activity change, negative = inhibition, usual class: inhibitors;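 also: plate controls were DMSO wells for no effect and full inhibition by NEM control for full effect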
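Deubiquitinase activity read as fluorescence (485/531 nm) after Ub-CHOP2 cleavage activates the enterokinase reporter on its substrate; USP2 core 10nM, Ub-CHOP2 and substrate 25nM each, 30min compound preincubation then 60min RT; data normalized to NEM, curves fitted.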
EPAC1 agonist – agonists of human EPAC1; EPAC1 agonist qHTS, biochemical assay; response scale: 100% = response to 6.5 mM cAMP; Potency, µM (top dose mostly 154 µM), for the others: at the highest dose activation, usual class: activators; actives 0.073% (n = 360,000); also: nearly all actives have a fitted effect of over 60% in size
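Nucleotide exchange by EPAC1 (100 nM) on Rap1B–BODIPY-GDP (250 nM) in the presence of 50 uM GDP is tracked fluorescently at 480/540 nm over 30 min. Signals are normalized to a 6.5 mM cAMP control.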
USP1 inh – inhibitors of human USP1/UAF1 deubiquitinase; O94782; recombinant USP1/UAF1, Ub-Rhodamine cleavage fluorescence; Potency, µM (top dose mostly 57.1 µM), for the others: at the top dose activity change, negative = inhibition, hits mostly inhibitors; actives 0.23% (n = 390,000); AID 743255; also: % is scaled to controls: 0 for no effect and ±100 for the full control effect; nearly all actives have a fitted effect of over 60% in size
Target sequence (O94782 whole entry, looked up): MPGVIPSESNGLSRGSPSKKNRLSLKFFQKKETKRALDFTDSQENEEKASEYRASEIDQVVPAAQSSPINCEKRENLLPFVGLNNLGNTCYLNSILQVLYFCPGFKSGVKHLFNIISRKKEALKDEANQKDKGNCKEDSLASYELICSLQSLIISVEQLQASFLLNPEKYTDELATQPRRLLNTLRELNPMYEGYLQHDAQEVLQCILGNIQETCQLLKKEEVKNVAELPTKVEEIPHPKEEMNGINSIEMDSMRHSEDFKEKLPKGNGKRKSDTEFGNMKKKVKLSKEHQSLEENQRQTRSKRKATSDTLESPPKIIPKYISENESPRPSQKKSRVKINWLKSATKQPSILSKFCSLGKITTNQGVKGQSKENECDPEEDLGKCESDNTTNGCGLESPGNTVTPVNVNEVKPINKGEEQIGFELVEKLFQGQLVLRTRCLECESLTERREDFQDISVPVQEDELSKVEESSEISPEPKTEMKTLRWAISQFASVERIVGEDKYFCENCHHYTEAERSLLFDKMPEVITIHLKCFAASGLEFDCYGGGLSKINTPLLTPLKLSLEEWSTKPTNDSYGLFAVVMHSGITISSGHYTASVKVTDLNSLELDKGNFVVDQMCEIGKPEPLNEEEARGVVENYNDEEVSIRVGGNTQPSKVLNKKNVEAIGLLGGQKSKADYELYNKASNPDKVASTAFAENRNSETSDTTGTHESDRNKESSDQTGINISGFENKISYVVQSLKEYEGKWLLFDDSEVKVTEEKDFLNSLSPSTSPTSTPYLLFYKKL
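Step one: compound is pinned into 1nM USP1/UAF1 in HEPES pH 7.8 buffer with TCEP. Step two: 15 min room-temperature incubation. Step three: Ub-Rho (150nM final) starts cleavage, tracked by fluorescence over six one-minute reads.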
EPAC2 antag – blocks human EPAC2 exchange factor. Q8WZA2. AID 720708. Potency, µM (top dose mostly 114 µM), without a hit: at the highest dose activity, negative = inhibition, hits mostly inhibitors. EPAC2 GEF exchange of Rap1B-BODIPY-GDP, fluorescence. actives 0.18% (n = 360,000); also: % is scaled to controls: 0 for no effect and ±100 for the full control effect; nearly all actives have a fitted effect of over 45% in size
Starred values were filed as active, the others as inactive; i = inactive; ? = inconclusive; · = no result given. Calls follow the shape of the dose curve; as a rule, active = well fitted curve in the direction sought with a large enough effect; inconclusive = small, poorly fitted or top-dose-only effect, or another doubt; inactive = no such curve, though single readings can be large; an effect the other way counts as inactive or inconclusive. Potency is read from the fitted curve at half-maximal effect.

SMILES	EPAC2 ag	EPAC1 antag	USP2a block	EPAC1 agonist	USP1 inh	EPAC2 antag
C[C@@]12C(=O)Nc3cc(F)ccc3C(=O)N1[C@H]1c3cc(Br)ccc3OC[C@@H]1[C@@H]2c1ccccc1	79.4µM*	5.7%	4.3%	-8.5%	-14.9%	149.9%
CCC(Oc1ccccc1)C(=O)Nc1ccccc1N1CCCC1 (stereo not drawn)	12.7%	-24.7%	1.8%	8.6%	-18.7%	50.1µM*
COCCn1c(-c2ccc(OC)cc2)c(-c2ccc(OC)cc2)oc1=O	2.0%	15.7%	-2.9%	-1.5%	-13.1%	35.5µM*
O=C(O)c1ccc(-c2ccc(/C=c3/sc4nc5ccccc5n4c3=O)o2)cc1Cl	-54.0%	31.4%	-0.4%	23.2%	28.2µM*	-0.4%
Cc1cc2c(C)nc(N/N=C/c3ccc([N+](=O)[O-])cc3)nc2o1	-4.6%	?	4.3%	6.8%	-7.0%	-6.7%
O=C(CS(=O)(=O)c1ccccc1)c1cc2cc(F)ccc2oc1=O	2.5%	?	1.6%	2.2%	-24.3%	50.1µM*
CC(=O)c1cccc(NC(=O)CSc2ccc(-c3ccco3)nn2)c1	4.3%	10.0%	-2.0%	-2.4%	-11.7%	16.8%
O=c1ccc2cccc([N+](=O)[O-])c2[nH]1	1.5%	-10.7%	·	-14.3%	·	-2.3%
COc1cccc(C(C)(O)c2nc(-c3ccoc3)cs2)c1 (stereo not drawn)	8.5%	-2.5%	·	-0.7%	·	-5.1%
COC(=O)CN1C(=S)N(c2ccc(OC)cc2)C(=O)/C1=C/c1ccc(N2CCOCC2)cc1	?	30.7%	7.8%	?	28.2µM*	57.7%
CCC(=O)NC1=C(Cl)C(=O)C(NC(=O)CC)=C(Cl)C1=O	0.9%	?	-0.8%	1.1%	31.6µM*	17.7%
COc1ccc(N=Cc2c(O)n(-c3cccc(C)n3)c(=O)c3ccccc23)c(OC)c1	100µM*	10.3%	?	9.3%	-13.0%	118.5%
CCc1nc2c(OCc3cccc(Cl)c3)cccn2c1N(C)C(C)=O	20µM*	29.1%	·	6.9%	·	3.2%
CC(C#N)(NC(=O)CN1CCN(S(=O)(=O)c2cccc(F)c2)CC1)C1CC1 (stereo not drawn)	5.0%	-0.5%	·	11.9%	?	-1.1%
CO[C@@H]1CN(C)C(=O)c2cc(NS(=O)(=O)c3ccc(C)cc3)ccc2OC[C@H](C)N(Cc2nccs2)C[C@H]1C	-0.6%	12.7%	·	-3.4%	·	0.1%
C#CCOCCOCCOCCNc1nc(N2CCN(C(=O)CCCCCCCCCCNC(=O)[C@@H](CCSC)n3cc(CCO)nn3)CC2)nc(N2CCN(C(=O)CCCCCCCCCCNC(=O)[C@H]([C@@H](C)CC)n3cc(CCCCCN)nn3)CC2)n1	?	44.7µM*	-16.3%	?	?	?
COc1ccc(C(=O)Nc2ccccc2C(=O)OCc2cc(=O)n3c4c(sc3n2)CCCC4)cc1	·	·	·	·	-15.9%	·
COc1cc(/C=C/C(=O)c2ccc(O)cc2)ccc1OCC#N	8.3%	?	1.2%	3.0%	-0.8%	-10.1%
CC(C)(C)OC(=O)N1CCC(c2c(C(=O)NCc3ccc4c(c3)OCO4)cnn2-c2ccc(F)cc2F)CC1	·	·	·	·	-1.0%	·
COc1cc(/C=C2\SC(=Nc3ccccc3)N(CCc3c[nH]c4ccccc34)C2=O)ccc1OC(C)C(=O)O (stereo not drawn)	-9.9%	?	-1.0%	100µM*	1.1%	?
CN=CC1=C(O)c2ccccc2C1=O	-3.6%	14.6%	-0.9%	-7.7%	-10.9%	9.5%

From PubChem BioAssay
